Laboratory results reported in PubChem BioAssay AID1159580 (chemical genetic matrix, 2015).
In all, about 5,500 compounds went through this assay and about 2,000 (36%) were called active. Not shown: some 18% with an inconclusive outcome. Rule as the data show it: active = normalized growth mostly below about 0.91 (no sharp cut-off); inconclusive = no clear call, values can overlap the other calls; inactive = mostly above about 0.92. This is one part of the list.

Test: chemical genetic growth profiling, strain panel (AID 1159580);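 also: tested at 20 µM; growth read once vehicle control cultures reached saturation at 30 °C; 1 = growth at the plate median or of vehicle wells; lower values mean less growth of the strain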
Conditions: growth OD
[1] = S. cerevisiae deletion strains, locus YDL101C, strain DUN1, stronger effect = lower value
[2] = S. cerevisiae deletion strains, locus YHR030C, strain SLT2, stronger effect = lower value

Measured: normalized growth

CNC(=S)NN=C(N)c1ccccn1
inactive: S. cerevisiae deletion strains, locus YAL013W, strain DEP1, stronger effect = lower value 1.02 | S. cerevisiae deletion strains, locus YBR229C, strain ROT2, stronger effect = lower value 1.02 | [1] 0.972 | S. cerevisiae deletion strains, locus YDL134C, strain PPH21, stronger effect = lower value 0.963 | S. cerevisiae deletion strains, locus YDR150W, strain NUM1, stronger effect = lower value 1.04 | S. cerevisiae deletion strains, locus YEL061C, strain CIN8, stronger effect = lower value 0.93 | S. cerevisiae deletion strains, locus YGR078C, strain PAC10, stronger effect = lower value 1.01 | [2] 0.786 | S. cerevisiae deletion strains, locus YHR087W, strain rtc3, stronger effect = lower value 1.05 | S. cerevisiae deletion strains, locus YJL187C, strain SWE1, stronger effect = lower value 1.01 | S. cerevisiae deletion strains, locus YJR043C, strain POL32, stronger effect = lower value 1.01 | S. cerevisiae deletion strains, locus YJR075W, strain HOC1, stronger effect = lower value 1.01 | S. cerevisiae deletion strains, locus YLR058C, strain SHM2 (second series), stronger effect = lower value 1.01 | S. cerevisiae deletion strains, locus YMR219W, strain ESC1, stronger effect = lower value 1.01 | S. cerevisiae deletion strains, locus YMR263W, strain SAP30, stronger effect = lower value 1.01 | S. cerevisiae deletion strains, locus YNL153C, strain GIM3, stronger effect = lower value 0.989 | S. cerevisiae deletion strains, locus YNL322C, strain KRE1, stronger effect = lower value 1.04 | S. cerevisiae deletion strains, locus YPL055C, strain LGE1, stronger effect = lower value 1.03 | S. cerevisiae deletion strains, locus YPR135W, strain CTF4, stronger effect = lower value 0.7
active: S. cerevisiae deletion strains, locus YKL190W, strain CNB1, stronger effect = lower value 0.521 | S. cerevisiae deletion strains, locus YLR039C, strain RIC1, stronger effect = lower value 0.519 | S. cerevisiae deletion strains, locus YLR085C, strain ARP6, stronger effect = lower value 0.484 | S. cerevisiae deletion strains, locus YLR262C, strain YPT6, stronger effect = lower value 0.698 | S. cerevisiae deletion strains, locus YML094W, strain GIM5, stronger effect = lower value 0.831 | S. cerevisiae deletion strains, locus YMR307W, strain GAS1, stronger effect = lower value 0.525 | S. cerevisiae deletion strains, locus YNL298W, strain CLA4 (second series), stronger effect = lower value 0.75 | S. cerevisiae deletion strains, locus YNR030W, strain Alg12, stronger effect = lower value 0.669 | S. cerevisiae deletion strains, locus YOL006C, strain TOP1, stronger effect = lower value 0.167 | S. cerevisiae deletion strains, locus YPL241C, strain CIN2, stronger effect = lower value 0.682 | S. cerevisiae strains, strain wild type, stronger effect = lower value 0.64

C/C(=N/NC(N)=S)c1ccccn1
inactive: S. cerevisiae deletion strains, locus YAR019C, strain CDC15, stronger effect = lower value 0.962 | S. cerevisiae deletion strains, locus YBL105C, strain PKC1, stronger effect = lower value 0.98 | S. cerevisiae deletion strains, locus YBR135W, strain CKS1, stronger effect = lower value 0.971 | S. cerevisiae deletion strains, locus YBR136W, strain MEC1, stronger effect = lower value 0.962 | S. cerevisiae deletion strains, locus YBR160W, strain CDC28, stronger effect = lower value 0.985 | S. cerevisiae deletion strains, locus YDL017W, strain CDC7, stronger effect = lower value 0.987 | S. cerevisiae deletion strains, locus YDL028C, strain MPS1, stronger effect = lower value 0.97 | [1] 0.982 | S. cerevisiae deletion strains, locus YDL108W, strain KIN28, stronger effect = lower value 0.97 | S. cerevisiae deletion strains, locus YDL132W, strain cdc53, stronger effect = lower value 0.949 | S. cerevisiae deletion strains, locus YDL214C, strain PRR2, stronger effect = lower value 0.932 | S. cerevisiae deletion strains, locus YDR052C, strain DBF4, stronger effect = lower value 0.963 | S. cerevisiae deletion strains, locus YDR054C, strain cdc34, stronger effect = lower value 0.944 | S. cerevisiae deletion strains, locus YDR226W, strain ADK1, stronger effect = lower value 0.971 | S. cerevisiae deletion strains, locus YDR477W, strain SNF1, stronger effect = lower value 0.878 | S. cerevisiae deletion strains, locus YER123W, strain YCK3, stronger effect = lower value 0.874 | S. cerevisiae deletion strains, locus YER133W, strain GLC7, stronger effect = lower value 0.889 | S. cerevisiae deletion strains, locus YFL009W, strain cdc4, stronger effect = lower value 0.939 | S. cerevisiae deletion strains, locus YFL029C, strain CAK1, stronger effect = lower value 0.945 | S. cerevisiae deletion strains, locus YFR003C, strain YPI1, stronger effect = lower value 0.985 | S. cerevisiae deletion strains, locus YFR019W, strain FAB1, stronger effect = lower value 0.908 | S. cerevisiae deletion strains, locus YFR028C, strain CDC14, stronger effect = lower value 0.962 | S. cerevisiae deletion strains, locus YGR040W, strain KSS1, stronger effect = lower value 0.875 | S. cerevisiae deletion strains, locus YGR052W, strain FMP48, stronger effect = lower value 0.951 | S. cerevisiae deletion strains, locus YGR092W, strain DBF2, stronger effect = lower value 0.833 | [2] 0.861 | S. cerevisiae deletion strains, locus YHR079C, strain IRE1, stronger effect = lower value 0.779 | S. cerevisiae deletion strains, locus YHR082C, strain KSP1, stronger effect = lower value 0.932 | S. cerevisiae deletion strains, locus YHR205W, strain SCH9, stronger effect = lower value 0.957 | S. cerevisiae deletion strains, locus YIL147C, strain SLN1, stronger effect = lower value 0.958 | S. cerevisiae deletion strains, locus YJL095W, strain BCK1, stronger effect = lower value 0.871 | S. cerevisiae deletion strains, locus YJL128C, strain PBS2, stronger effect = lower value 0.975 | S. cerevisiae deletion strains, locus YJL157C, strain FAR1, stronger effect = lower value 0.88 | S. cerevisiae deletion strains, locus YJR016C, strain ILV3, stronger effect = lower value 0.967 | S. cerevisiae deletion strains, locus YJR066W, strain TOR1 (second series), stronger effect = lower value 0.874 | S. cerevisiae deletion strains, locus YJR066W, strain TOR1, stronger effect = lower value 0.881 | S. cerevisiae deletion strains, locus YKL048C, strain ELM1, stronger effect = lower value 0.941 | S. cerevisiae deletion strains, locus YKL067W, strain YNK1, stronger effect = lower value 0.951 | S. cerevisiae deletion strains, locus YKL101W, strain HSL1, stronger effect = lower value 0.91 | S. cerevisiae deletion strains, locus YKL193C, strain SDS22, stronger effect = lower value 0.971 | S. cerevisiae deletion strains, locus YKL203C, strain TOR2, stronger effect = lower value 0.9 | S. cerevisiae deletion strains, locus YLR113W, strain HOG1, stronger effect = lower value 0.93 | S. cerevisiae deletion strains, locus YLR133W, strain CKI1, stronger effect = lower value 0.911 | S. cerevisiae deletion strains, locus YLR403W, strain SFP1, stronger effect = lower value 0.843 | S. cerevisiae deletion strains, locus YML070W, strain DAK1, stronger effect = lower value 0.918 | S. cerevisiae deletion strains, locus YMR001C, strain CDC5, stronger effect = lower value 0.967 | S. cerevisiae deletion strains, locus YMR205C, strain PFK2 (second series), stronger effect = lower value 0.945 | S. cerevisiae deletion strains, locus YMR277W, strain FCP1, stronger effect = lower value 0.978 | S. cerevisiae deletion strains, locus YNL006W, strain LST8, stronger effect = lower value 0.988 | S. cerevisiae deletion strains, locus YNL020C, strain ARK1, stronger effect = lower value 0.917 | S. cerevisiae deletion strains, locus YNL161W, strain CBK1, stronger effect = lower value 0.978 | S. cerevisiae deletion strains, locus YNL183C, strain NPR1, stronger effect = lower value 0.895 | S. cerevisiae deletion strains, locus YNL207W, strain RIO2, stronger effect = lower value 0.936 | S. cerevisiae deletion strains, locus YNL222W, strain SSU72, stronger effect = lower value 0.977 | S. cerevisiae deletion strains, locus YNL307C, strain MCK1 (second series), stronger effect = lower value 0.862 | S. cerevisiae deletion strains, locus YOL078W, strain AVO1, stronger effect = lower value 0.964 | S. cerevisiae deletion strains, locus YOL136C, strain PFK27, stronger effect = lower value 0.957 | S. cerevisiae deletion strains, locus YOR061W, strain CKA2, stronger effect = lower value 0.891 | S. cerevisiae deletion strains, locus YOR119C, strain RIO1, stronger effect = lower value 0.906 | S. cerevisiae deletion strains, locus YOR231W, strain MKK1, stronger effect = lower value 0.875 | S. cerevisiae deletion strains, locus YOR329C, strain SCD5, stronger effect = lower value 0.968 | S. cerevisiae deletion strains, locus YPL031C, strain PHO85, stronger effect = lower value 0.863 | S. cerevisiae deletion strains, locus YPL153C, strain RAD53, stronger effect = lower value 0.828 | S. cerevisiae deletion strains, locus YPL204W, strain HRR25, stronger effect = lower value 0.85 | S. cerevisiae deletion strains, locus YPL209C, strain IPL1, stronger effect = lower value 0.98 | S. cerevisiae deletion strains, locus YPL256C, strain CLN2, stronger effect = lower value 0.951 | S. cerevisiae deletion strains, locus YPR025C, strain CCL1, stronger effect = lower value 0.975 | S. cerevisiae deletion strains, locus YPR106W, strain ISR1, stronger effect = lower value 0.984 | S. cerevisiae deletion strains, locus YPR111W, strain DBF20, stronger effect = lower value 0.983 | S. cerevisiae deletion strains, strain NNK1, stronger effect = lower value 0.993 | S. cerevisiae deletion strains, strain TSCII, stronger effect = lower value 0.975
